# In PubChem BioAssay AID651711 (Broad Institute, 2012):
# Values joined by “and” are separate entries in the source; they are usually repeats but may differ in a detail not shown here. Identical values can stand only once. In all, about 350,000 compounds went through this assay and about 180 (0.051%) were called active. The entries come from a sample that favours actives as a whole. Unmarked numbers belong to inactive results.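 How the source made its calls: active means mean replicate inhibition above about 25%, with every replicate also reaching it (limit read from the data, passing the limit was not always enough); inconclusive means only one of those two criteria met; inactive means neither criterion met.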
# Target: Protein disulfide-isomerase A6 (Homo sapiens) (UniProt Q15084)
# Sequence (Q15084 whole entry, looked up): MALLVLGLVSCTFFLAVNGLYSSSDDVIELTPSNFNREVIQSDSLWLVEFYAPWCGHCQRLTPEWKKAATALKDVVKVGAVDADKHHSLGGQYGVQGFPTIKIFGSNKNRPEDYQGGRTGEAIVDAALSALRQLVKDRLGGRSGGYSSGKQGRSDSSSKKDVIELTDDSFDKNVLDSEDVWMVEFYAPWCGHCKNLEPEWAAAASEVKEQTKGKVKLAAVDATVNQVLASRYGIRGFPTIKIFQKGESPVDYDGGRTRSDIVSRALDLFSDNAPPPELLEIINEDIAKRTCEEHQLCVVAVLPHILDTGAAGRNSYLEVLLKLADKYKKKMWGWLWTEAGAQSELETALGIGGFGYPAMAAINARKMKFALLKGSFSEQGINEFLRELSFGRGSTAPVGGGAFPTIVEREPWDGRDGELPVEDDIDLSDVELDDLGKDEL
# Assay: ERp5 (PDIA6) reductase activity blockers – biochemical, turbidity, absorbance 650 nm, single point, primary screen (AID 651711)
# Conditions: ERp5 insulin aggregation, 90 min, at 9.99 µM, hits give high values
row,SMILES,inhibition
1,O=C(CCN1CCCCC1)NCC[C@H]1CC[C@@H](NC(=O)C2CCOCC2)[C@H](CO)O1,-1.07%
2,COC(=O)[C@]12C[C@H](CC(=O)NCc3ccccc3)C(=O)N(CCC3=CCCCC3)C1=C[C@H](C(C)(C)C)O[C@@H]2C,15.6%
3,O=C1[C@@H](c2ccccc2)[C@@H](c2ccccc2)N1c1ccccc1,3.47%
4,O=C(C[C@H]1C=C[C@H](NC(=O)Nc2ccc(C(F)(F)F)cc2)[C@@H](CO)O1)NCCN1CCCC1,18.1%
5,CNC(=O)C[C@@H]1CC[C@@H]2[C@@H](COc3ccc(NC(=O)Nc4ccccc4OC)cc3C(=O)N2C)O1,5.92%
6,O=C(C[C@H]1CC[C@H]2[C@@H](COC[C@@H](O)CN2CC2CCCC2)O1)NCC1CC1,5.23%
7,C[C@@H]1CN([C@H](C)CO)C(=O)Cc2cc(NC(=O)Nc3ccccc3)ccc2O[C@@H]1CN(C)Cc1ccc(C(F)(F)F)cc1,1.88%
8,COCCNC(=O)c1ccccc1NS(=O)(=O)c1ccc(C)c([N+](=O)[O-])c1,32.3% (active)
9,O=C(C[C@@H]1C[C@H]2c3cc(NC(=O)NC4CCCC4)ccc3O[C@H]2[C@@H](CO)O1)NC1CCCCC1,5.32%
10,COc1ccc(S(=O)(=O)N2CC[C@@H]3[C@H](CO)Nc4ccc(C#Cc5cccc(OC)c5)cc4[C@@H]32)cc1,4.05%
11,Cc1nc(NC(=O)C(C)(C)C)sc1[N+](=O)[O-],0.0535%
12,C[C@H](CO)N1C[C@H](C)[C@H](CN(C)C(=O)CCC(F)(F)F)OCCCC[C@H](C)Oc2ccc(NS(=O)(=O)c3ccc(F)cc3)cc2C1=O,6.41%
13,O=C(C[C@@H]1C[C@@H]2c3cc(NC(=O)c4ccc5c(c4)OCO5)ccc3O[C@@H]2[C@H](CO)O1)NCC1CC1,-3.55%
14,COCC#Cc1ccc([C@@H]2[C@@H](CO)N3C(=O)CN(C(=O)C4CCCC4)C[C@@H]23)cc1,0.681%
15,O=C(NCC1CC1)[C@@H]1[C@@H](CO)[C@@H]2Cn3c(ccc(-c4ccncc4)c3=O)[C@@H]2N1Cc1cocn1,6.61%
16,Cc1ccccc1S(=O)(=O)N[C@@H]1CC[C@H](CCn2cc(-c3ccc(F)cc3)nn2)O[C@@H]1CO,0.302%
17,O=S(=O)(c1ccccc1)N1CCCCN2[C@@H](CO)[C@H](c3ccc(C#Cc4cccnc4)cc3)[C@@H]2C1,-0.401%
18,O=C(C[C@@H]1CC[C@@H]2[C@H](COC[C@H](O)CN2C(=O)Cc2ccccc2)O1)NC1CCC1,9.77%
19,CCCN1C[C@H](C)[C@@H](OC)CN(C)C(=O)c2ccc(NC(=O)C3CCOCC3)cc2OC[C@@H]1C,0.943%
20,CCC(=O)N(C)C[C@@H]1Oc2cc(C#CC(C)(C)O)ccc2S(=O)(=O)N([C@@H](C)CO)C[C@@H]1C,-4%
21,C[C@@H]1CN([C@H](C)CO)C(=O)Cc2cc(NC(=O)CCN3CCOCC3)ccc2O[C@H]1CN(C)CC1CC1,-3.37%

row,SMILES,inhibition
1,C[C@@H]1CN([C@H](C)CO)C(=O)c2cc(NC(=O)CCCN(C)C)ccc2O[C@@H](C)CCCCO[C@@H]1CN(C)Cc1ccncc1,-3.78%
2,COc1ccc(S(=O)(=O)Nc2ccc3c(c2)CC(=O)N([C@H](C)CO)C[C@H](C)[C@H](CN(C)C(=O)Nc2ccccc2)O3)cc1,64.1% (active)
3,CCCNC(=O)N1[C@@H]2CNC[C@H]1C2c1ccc(-c2cccc(C)c2)cc1 (stereo partly drawn),2.37% and -1.56%
4,C/C=C/c1ccc([C@H]2[C@@H](CO)N(C(=O)NCCC)[C@H]2CN(C)C(C)=O)cc1,5.18%
5,C[C@H]1CN([C@@H](C)CO)C(=O)c2cccc(NC(=O)c3cnccn3)c2O[C@H]1CN(C)C(=O)Nc1ccccc1,2.81%
6,C[C@@H]1CCCCO[C@H](CN(C)Cc2ccc(Cl)c(Cl)c2)[C@@H](C)CN([C@H](C)CO)C(=O)c2cc(NS(=O)(=O)c3cn(C)cn3)ccc2O1,1.36%
7,COc1ccc(C#Cc2cccc(-c3nc(C(=O)O)cc4c3[C@@H](CCO)N(S(=O)C(C)(C)C)C4)c2)cc1OC (stereo partly drawn),-1.96%
8,COc1ccc(CN(C)C[C@@H]2Oc3c(NC(=O)C4CC4)cccc3C(=O)N([C@@H](C)CO)C[C@H]2C)cc1,1.33%
9,Cc1cccc(-c2ccc([C@@H]3[C@H](CO)N4CCCCN(Cc5ccncc5)C[C@@H]34)cc2)c1,10.1%
10,Cc1noc(C)c1S(=O)(=O)Nc1ccc2c(c1)C(=O)N([C@H](C)CO)C[C@H](C)[C@H](CN(C)S(C)(=O)=O)OCCCC[C@H](C)O2,-0.161%
11,CC(C)NC(=O)N1[C@H](C#N)[C@H](c2ccc(C#CC3CCCCC3)cc2)[C@H]1CO,-0.752%
12,CO[C@@H]1CC[C@@H]2CCOc3c(C#N)cccc3C(=O)N(C)C[C@@H](OC)[C@@H](C)C(=O)N(C)C[C@H]1O2,0.649%
13,COc1cccc(C(=O)OCC(=O)c2[nH]c(C)c(C(C)=O)c2C)c1,27.2% (active)
14,C[C@H]1CN([C@@H](C)CO)S(=O)(=O)c2ccc(C#CCN(C)C)cc2O[C@@H]1CN(C)Cc1ccc(F)cc1,3.33%
15,O=C(Cc1ccccn1)NCC[C@H]1CC[C@H](NC(=O)Nc2ccc(F)cc2)[C@@H](CO)O1,-0.166%
16,C[C@@H](NC(=O)C[C@@H]1C=C[C@@H](NC(=O)CN2CCOCC2)[C@H](CO)O1)c1ccccc1,10.6%
17,O=C(CN1CCOCC1)N[C@@H]1CC[C@@H](CCNC(=O)C2CCCCC2)O[C@@H]1CO,0.632%
18,COc1ccc2c3c([nH]c2c1)[C@H](CO)N(Cc1ccccc1Cl)CC31CN(C(=O)C2CC2)C1,32% (active)
19,CC(C)NC(=O)N1CC2(C1)[C@H](c1ccccc1)[C@H](CO)N2C(=O)C1CCOCC1,0.292%
20,CC=Cc1ccc2n(c1=O)C[C@H]1[C@H](CO)[C@@H](C(=O)NCC3CC3)N(Cc3nccs3)[C@@H]21 (mixture of isomers),-2.63%
21,Cc1ccc(S(=O)(=O)N(C)C[C@@H]2Oc3ccc(NC(=O)c4ccncc4)cc3CC(=O)N([C@H](C)CO)C[C@H]2C)cc1,-4.73%

row,SMILES,inhibition
1,CCC(=O)N1CC(=O)N2[C@H](CO)[C@@H](c3ccc(-c4ccc(C(=O)N(C)C)cc4)cc3)[C@@H]2C1,-1.19%
2,C[C@H](CO)N1C[C@H](C)[C@H](CN(C)S(=O)(=O)c2cccc(F)c2)OCc2cnnn2CCCC1=O,-5.61%
3,CCNC(=O)C[C@@H]1CC[C@@H]2[C@@H](COc3ccc(NC(C)=O)cc3C(=O)N2C)O1,-7.17%
4,COc1ccc(NC(=O)Nc2cccc3c2O[C@@H](CN(C)C(=O)NC(C)C)[C@H](C)CN([C@H](C)CO)C3=O)cc1,1.64%
5,CN(C)CC(=O)Nc1ccc2c(c1)[C@H]1C[C@H](CC(=O)NCc3ccccn3)O[C@@H](CO)[C@H]1O2,-3.52%
6,C[C@H](CO)N1C[C@H](C)[C@@H](CN(C)CC2CC2)OCCCC[C@H](C)Oc2ccc(NC(=O)Nc3ccccc3)cc2C1=O,2.55%
7,COCC#Cc1cnc2c(c1)C(=O)N([C@H](C)CO)C[C@H](C)[C@H](CN(C)C(=O)CCN1CCCCC1)O2,-2%
8,CC(=O)Nc1ccc2c(c1)C(=O)N(C)[C@H]1CC[C@@H](CC(=O)NCC3CC3)O[C@H]1CO2,39.3% (active)
9,O=C(CC1CC1)N1[C@@H](CO)[C@@H](c2ccccc2)C12CN(S(=O)(=O)c1ccccc1)C2,7.09%
10,O=S(=O)(c1ccccc1)N1CC[C@@H]2[C@@H](CO)Nc3ccc(C#Cc4cccc(F)c4)cc3[C@@H]21,-0.006%
11,C[C@H](CO)N1C[C@H](C)[C@H](CN(C)C)Oc2cc(C#Cc3ccccc3F)ccc2S1(=O)=O,11.3%
12,C[C@@H]1CN([C@@H](C)CO)C(=O)Cc2cc(NC(=O)Nc3cccc4ccccc34)ccc2O[C@H]1CN(C)S(=O)(=O)c1ccc(Cl)cc1,-3.03%
13,COc1ccc(-c2ccc([C@@H]3[C@@H](C#N)N(C(=O)C4CCCCC4)[C@H]3CO)cc2)cc1,-2.17%
14,O=C(C[C@H]1C=C[C@@H](NC(=O)c2ccc(F)cc2)[C@@H](CO)O1)NCCc1ccncc1,-1.66%
15,O=C(c1ccncc1)N1C[C@H]2[C@@H](c3ccccc31)[C@H](CO)N2Cc1ccc(F)cc1,-3.32%
16,COCC(=O)N1C[C@@H]2[C@H](c3ccccc31)[C@@H](CO)N2C(=O)C1CC1,-1.61%
17,C[C@H]1CN([C@@H](C)CO)C(=O)c2cc(Br)cnc2O[C@@H]1CN(C)C(=O)c1ccccc1,-13%
18,COc1ccc2c3c(n(C)c2c1)[C@@H](CO)N(C(=O)c1ccc(F)cc1)CC31CN(C(=O)c2ccc(F)cc2)C1,1.03%
19,C[C@@H]1CN([C@H](C)CO)C(=O)c2cc(C#CCC3CCCC3)cnc2O[C@H]1CN(C)C(=O)c1cnccn1,-0.111%
20,Cc1ccc(S(=O)(=O)N(C)C[C@@H]2OCc3ccccc3-c3c(n(C)c4ccccc34)C(=O)N([C@@H](C)CO)C[C@@H]2C)cc1,3.4%
21,CCNC(=O)[C@H]1[C@H](CO)[C@H]2Cn3c(ccc(/C=C/c4ccccc4)c3=O)[C@@H]1N2C(=O)C1CCC1,-5.59%
